According to PubChem BioAssay AID686979 (National Center for Advancing Translational Sciences (NCATS), 2013):
The whole screen tested about 420,000 compounds, of which about 50,000 (12%) were called active. Roughly 26% stayed inconclusive and do not appear here. Calls follow the shape of the dose curve; as a rule, active = well fitted inhibition curve with a large enough effect; inconclusive = small, poorly fitted or top-dose-only effect; inactive = flat fitted curve, though single readings scatter. The entries come from a sample that favours actives as a whole. A call without a number means that no potency is given here.
Potency is read from the fitted curve at half-maximal effect.

Test: qHTS for Inhibitors of human tyrosyl-DNA phosphodiesterase 1 (TDP1): qHTS in cells in presence of CPT; also: nearly all actives have a fitted effect of over 55% in size
Details: chicken DT40 Tdp1-/-;hTDP1 cells + 20 nM CPT, ATP luminescence, 48 h; series mostly up to 46.2 µM
How it was run: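 Chicken DT40 Tdp1-/- cells complemented with human TDP1, 400 cells/well, exposed to compounds plus 20 nM camptothecin for at least 48 h at 37 C; viability read as ATP content by CellTiter-Glo luminescence.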
With `Cc1ccc(S(=O)(=O)n2cnc3ccccc32)c(C)c1` the Potency was “inactive”.
With `COc1ccc(OCC(=O)N2CCOCC2)cc1` the Potency was “inactive”.
With `COc1ccccc1OCc1nc2ccccc2s1` the Potency was “inactive”.
With `CCN(CC)CCCNC(=O)c1cn(C)c2ccc(S(=O)(=O)N(C)C3CCCCC3)cc2c1=O` the Potency was “inactive”.
In the case of `Cc1cc(NC(=O)CSc2nc(C(C)C)nc3sc4c(c23)CCC(C)C4)no1` (configuration not stated), the Potency is reported as 18.4 µM (active).
For `CC1(C)NC(=O)N(CC(=O)Nc2cc(C(F)(F)F)cc(C(F)(F)F)c2)C1=O`, the Potency was “inactive”.
In the case of `Cc1cc(C)cc(OCC(=O)Nc2ccc(N3CCOCC3)cc2N2CCOCC2)c1`, the Potency is reported as 20.6 µM (active).
With `CC1(C)C2CC=C(/C=N/NC(=O)C3CC3)C1C2` (configuration not stated) the Potency was “inactive”.
For `CCN1CCN(C(C(=O)NC2CCCC2)c2cc3c(cc2[N+](=O)[O-])OCO3)CC1` (configuration not stated), the Potency was “inactive”.
In the case of `C#CCOCCOCCOCCNc1nc(N2CCN(C(=O)CCCCCCCCCCNC(=O)[C@H]([C@@H](C)CC)n3cc(CCCCN=C(N)N)nn3)CC2)nc(N2CCN(C(=O)CCCCCCCCCCNC(=O)[C@H](CO)n3cc(CCCSC)nn3)CC2)n1`, the Potency is reported as 9.2 µM (active).
With `C=C(C)COc1ccc(-c2nc(N)ncc2-c2ccccc2OC)c(O)c1` the Potency was “inactive”.
In the case of `CCNC(=S)NNC(=O)C1CCN(Cc2ccccc2)CC1`, the Potency is reported as “inactive”.
In the case of `CCOc1ccc(C2C(C#N)=C(N)N(N(C)C)C3=C2C(=O)CCC3)cc1` (configuration not stated), the Potency is reported as “inactive”.
With `CCCNC(=O)C1(C)CCCN(Cc2cccc(C(F)(F)F)c2)C1` (configuration not stated) the Potency was 18.4 µM (active).
In the case of `CSCCC(=O)N1CCCC(CNC(=O)c2ccccc2Cl)C1` (configuration not stated), the Potency is reported as “inactive”.
In the case of `O=C(NNC(=O)C(O)c1ccccc1)NC1CCCCC1` (configuration not stated), the Potency is reported as “inactive”.
With `COc1ccccc1CCC(=O)OCC(=O)N1CCN(S(=O)(=O)c2ccc(C)cc2C)CC1` the Potency was 25.9 µM (active).
For `CCC(=O)c1ccc(OCC(=O)Nc2ccc(N3CCCCC3)cc2)cc1`, the Potency was “inactive”.
With `CCN1CCN(c2ccc(/C=C/c3ccnc4ccccc34)cc2)CC1` the Potency was 11.2 µM (active).
For `O=C(NCCCn1ccnc1)/C(=C\c1ccccc1F)NC(=O)c1ccccc1`, the Potency was “inactive”.
With `CCC(=O)NCc1cc(-c2nn(C)c(=O)c3ccccc23)ccc1OC` the Potency was “inactive”.
For `COc1cc(OC)cc(C(=O)Nc2ccc3nc(Nc4cccc(C(F)(F)F)c4)cc(C)c3c2)c1`, the Potency was 9.2 µM (active).
For `Cc1ccc(Cl)cc1N1CCN(C(=O)c2cn(C)c3ccc(S(=O)(=O)N(C)C4CCCCC4)cc3c2=O)CC1`, the Potency was “inactive”.
In the case of `COc1ccc(Cl)cc1NC(=O)CSc1nc(-c2cccs2)cc(C(F)(F)F)n1`, the Potency is reported as 23.1 µM (active).
For `Cc1cnc(C(=O)N2CCCC(N3CCN(c4ccccc4F)CC3)C2)cn1` (configuration not stated), the Potency was “inactive”.
For `CCn1cc(C(=O)OCC(=O)Nc2cccc(C)c2)c(=O)c2ccc(C)nc21`, the Potency was “inactive”.
For `O=C(NCCCN1CCN(C2CCCCC2)CC1)Nc1ccccc1C(F)(F)F`, the Potency was “inactive”.
In the case of `CCOc1ccc(/C=C(\C#N)c2nc3ccccc3c(=O)[nH]2)cc1OC`, the Potency is reported as “inactive”.
With `CC(=O)Nc1ccc(S(=O)(=O)NC(C)C(=O)OCC(=O)NC2CCCC2)cc1` (configuration not stated) the Potency was “inactive”.
For `CC(C)CCNC(=O)C(C)N(C(=O)Cn1nnc(-c2ccc(F)cc2)n1)C1CCCC1` (configuration not stated), the Potency was “inactive”.
With `COc1ccccc1CNC(=O)CCn1c(=O)sc2ccccc21` the Potency was “inactive”.
In the case of `COC(=O)c1ccc(COc2ccc(/C=N/NC(=O)C(=O)Nc3ccc(OC)cc3)cc2OC)o1`, the Potency is reported as “inactive”.
For `CCn1c(O)c(N=NC(=O)c2cccc(S(=O)(=O)N3CCCCC3)c2)c2ccccc21`, the Potency was 14.6 µM (active).
In the case of `Cc1ccc(OCCCC(=O)Nc2ccc(N3CCOCC3)cc2)cc1`, the Potency is reported as “inactive”.
In the case of `CCCCN1C(=O)CCC(C(=O)O)C1c1ccc(OC)cc1` (configuration not stated), the Potency is reported as “inactive”.
For `COc1ccc(N2CCN(c3nc(-c4ccccc4F)nc4ccccc34)CC2)cc1`, the Potency was 20.6 µM (active).
With `CCOC(=O)/C=C/C(=O)OCC(=O)NC(c1ccccc1)c1ccccc1` the Potency was 5.8 µM (active).
With `CC(C)[C@@H]1COC(c2cccc(C3=N[C@H](C(C)C)CO3)c2)=N1` the Potency was 20.6 µM (active).
In the case of `NS(=O)(=O)c1ccc(NC(=O)C(=O)Nc2ccc3nc4n(c(=O)c3c2)CCCCC4)cc1`, the Potency is reported as “inactive”.
For `Cc1onc(C(=O)Nc2ccc3c(c2)OCO3)c1[N+](=O)[O-]`, the Potency was “inactive”.
In the case of `COc1ccccc1C(=O)Nc1cccc(C(=O)N2CCOCC2)c1`, the Potency is reported as “inactive”.
In the case of `COc1ccc(CNS(=O)(=O)c2cc3c4c(c2)CCN4C(=O)CC3)cc1`, the Potency is reported as “inactive”.
For `COc1ccc(NC(=O)CCCN2C(=O)CCn3nc(-c4cn(C)c5ccccc45)cc32)cc1OC`, the Potency was 18.4 µM (active).
In the case of `CCc1cc2cc(OC)ccc2nc1SCC(=O)Nc1cc(OC)c(OC)cc1C(=O)O`, the Potency is reported as “inactive”.
In the case of `CC(C)=CCc1ccc(O)c(=O)cc1C(C)C`, the Potency is reported as 20.6 µM (active).
For `CCN1C(=O)[C@H]2[C@@H](c3ccc(-c4ccc(OC)cc4)cc3)N[C@@](Cc3ccccc3)(C(=O)OC)[C@H]2C1=O`, the Potency was 18.4 µM (active).
With `O=Cc1c(NCCCN2CCCC2=O)c2ccccc2[nH]c1=O` the Potency was “inactive”.
In the case of `COc1ccc(CN2CN(C3CCCC3)CSC2=S)cc1`, the Potency is reported as 5.17 µM (active).
With `Nc1cccc(-c2cncc(N3CCN(Cc4ccccn4)CC3)n2)c1` the Potency was “inactive”.
In the case of `COc1ccc(NC(=O)CSc2nnnn2-c2cccc(OC)c2)cc1`, the Potency is reported as “inactive”.
With `O=C(CCc1nc(CN2CCN(S(=O)(=O)c3ccc(Br)cc3)CC2)no1)N1CCCCC1` the Potency was “inactive”.
With `Nc1nc(SCc2cccc(Br)c2)n[nH]1` the Potency was “inactive”.
For `COc1cccc(C(=O)NNC(=O)/C=C/c2ccccc2)c1`, the Potency was “inactive”.
With `CC(CN1CCC(n2nccc2NC(=O)C2CCCC2)CC1)c1ccccc1` (configuration not stated) the Potency was “inactive”.
In the case of `CC1CN(C(=O)c2cccc(NS(=O)(=O)c3ccc(Br)cc3)c2)CC(C)O1` (configuration not stated), the Potency is reported as “inactive”.
With `COc1ccc(-c2cc(-c3ccc(F)cc3)nc3c2COc2ccccc2-3)cc1` the Potency was “inactive”.
For `COc1ccc(N2CCN(Cc3nnc(-c4ccccc4)o3)CC2)cc1`, the Potency was “inactive”.
With `O=C(NCC(=O)N(c1ccccc1)C(C(=O)NCC1CCCO1)c1ccccc1)c1cccs1` (configuration not stated) the Potency was “inactive”.
For `Cc1nnc(SCC(=O)Nc2ccc(S(=O)(=O)Nc3ccc(Cl)nn3)cc2)s1`, the Potency was “inactive”.
In the case of `Cc1nc(N)nc(Cl)c1CCC1OCCO1`, the Potency is reported as “inactive”.
In the case of `N#Cc1ccccc1CN1C(=O)S/C(=C/c2cccn2-c2cccc(C(=O)O)c2)C1=O`, the Potency is reported as “inactive”.
For `COc1ccc(Cl)cc1NC(=O)CSc1nc2ccccc2c2nc(-c3ccccc3)nn12`, the Potency was “inactive”.
In the case of `Cc1ccc(-c2cc(=O)c3ccc(F)cc3[nH]2)cc1`, the Potency is reported as 18.4 µM (active).
With `CCc1cccc(NC(=O)C2CCCN(S(=O)(=O)c3ccc4[nH]c(=O)ccc4c3)C2)c1` (configuration not stated) the Potency was “inactive”.
For `O=C(Nc1sc2c(c1-c1nc3ccccc3[nH]1)CCCC2)C1CC1`, the Potency was “inactive”.
For `O=C(O)CCCN1C(=O)c2ccccc2Sc2ncccc21`, the Potency was “inactive”.
With `Cc1cccc(-n2ncc3c(=O)[nH]c(SCC(=O)Nc4cc(C)on4)nc32)c1` the Potency was “inactive”.
For `COc1ccc(C)cc1S(=O)(=O)NC1CCCCC1`, the Potency was “inactive”.
With `C=CCOc1cccc(C2C(C(=O)c3ccc(C)o3)=C(O)C(=O)N2CCCn2ccnc2)c1` (configuration not stated) the Potency was “inactive”.
With `CCc1ccc(CNC(=O)C2CCCN(c3nc4ccccc4o3)C2)cc1` (configuration not stated) the Potency was “inactive”.
With `CCOC(=O)C1=C(O)/C(=C/c2ccc(OCC(=O)Nc3ccc(C)cc3)cc2)N=C1C` the Potency was “inactive”.
In the case of `O=C(O)c1ccccc1Cc1ccc(F)c2ccccc12`, the Potency is reported as “inactive”.
In the case of `Cc1ccc(C)c(NC(=O)CCC(=O)NNC(=O)c2cccs2)c1`, the Potency is reported as “inactive”.
In the case of `CCc1c(C)nc2c(-c3ccccc3)c(C)nn2c1Nc1ccc(NC(C)=O)cc1`, the Potency is reported as “inactive”.
In the case of `CC(C)CC(O)C1CCN(C(=O)CCc2nnc(-c3ccc4c(c3)OCO4)o2)CC1` (configuration not stated), the Potency is reported as “inactive”.
With `O=C(CCSc1ccccc1)N1CCN(c2ccccc2F)CC1` the Potency was “inactive”.
In the case of `COc1ccccc1CN1CCC(CNC(=O)c2cnn(-c3cccc(Cl)c3)c2C2CCN(C(=O)OC(C)(C)C)CC2)CC1`, the Potency is reported as 7.31 µM (active).
With `COC(=O)C1=C(C(=O)c2ccc(C)cc2)C(c2ccccc2)n2nnnc2N1` (configuration not stated) the Potency was “inactive”.
With `O=C(COC(=O)c1ccccc1O)NCc1ccco1` the Potency was “inactive”.
For `O=C(Nc1ccc(F)cc1)C(CCc1ccccc1)N1CCN(CC(=O)N2CCCC2)CC1` (configuration not stated), the Potency was “inactive”.
For `CCOc1ccc(C(=O)Nc2ccc(S(=O)(=O)Nc3cc(C)on3)cc2)cc1`, the Potency was “inactive”.
With `Cc1ccc(CSc2nnc(-c3cnccn3)n2C)cc1` the Potency was “inactive”.
For `O=C(c1cc2cc(F)ccc2[nH]1)N1CCN(c2ccc(F)cc2)CC1`, the Potency was “inactive”.
For `O=S(=O)(c1ccc(Br)cc1)N1CCC(c2nc3ccccc3[nH]2)CC1`, the Potency was 18.4 µM (active).
For `COc1cccc(NC(=S)NCc2ccco2)c1`, the Potency was “inactive”.
With `CCN(CC)CCCN=C(N)N` the Potency was “inactive”.
For `CCCCn1c(N)c(N(CC)C(=O)c2ccccc2C(F)(F)F)c(=O)[nH]c1=O`, the Potency was “inactive”.
With `CCCNC(=O)c1ccc(N2CCC3(CC2)CC(c2cccc(Br)c2)=NO3)c(NC(=O)c2ccco2)c1` the Potency was 5.17 µM (active).
With `CCCCNC(=O)c1nc(C2CCN(S(=O)(=O)c3ccc(F)c(F)c3)CC2)oc1-c1cccc(C(F)(F)F)c1` the Potency was “inactive”.
For `Cc1ccc(C(=O)O)c(NC=O)c1OCc1ccccc1`, the Potency was “inactive”.
With `c1ccc(C2c3[nH]c4ccccc4c3CCN2Cc2cccn2-c2cccnc2)nc1` (configuration not stated) the Potency was “inactive”.
In the case of `Cn1cccc1/C=N/NC(=O)c1ccc(OC(F)(F)C(F)F)cc1`, the Potency is reported as “inactive”.
In the case of `COc1ccccc1CNC(=O)CN1CCC(n2cnc3cc(F)ccc32)CC1`, the Potency is reported as “inactive”.
In the case of `CCCS(=O)(=O)N1CCC(n2c(C(F)(F)F)nc3cccnc32)CC1`, the Potency is reported as 3.66 µM (active).
For `COCCn1c(N)c(N(Cc2ccccc2)C(=O)C2CCCCC2)c(=O)[nH]c1=O`, the Potency was “inactive”.
With `Cc1ccccc1OCc1nc2c3cnn(-c4ccccc4F)c3ncn2n1` the Potency was “inactive”.
With `CCc1ccccc1NC(=O)c1cc(-c2ccc3c(c2)OCO3)on1` the Potency was “inactive”.
In the case of `COCC(C)n1c(SCC(=O)NC2CCCCC2C)nc2ccccc2c1=O` (configuration not stated), the Potency is reported as “inactive”.
With `COC(=O)c1cn(CC(=O)NCc2cccs2)c2ccccc12` the Potency was “inactive”.
With `CCOC(=O)C1C(c2ccc(O)cc2)NC(=O)NC1(O)C(F)(F)F` (configuration not stated) the Potency was “inactive”.
For `Cc1cc(OCCCCOc2ccc(C#N)cc2)ccc1[N+](=O)[O-]`, the Potency was 13 µM (active).
With `Cc1cc(C(=O)OCC(=O)Nc2ccccc2Cl)c(C)o1` the Potency was “inactive”.
With `Cc1ccc(C)c(NC(=O)C2CCCN2C(=O)OC(C)(C)C)c1` (configuration not stated) the Potency was “inactive”.
In the case of `CCCCCn1c(=O)c(C(=O)OCC)c(Cl)c2ccccc21`, the Potency is reported as “inactive”.
In the case of `Cc1cccc(/C=N/NC(=O)CNc2cccc3ccccc23)n1`, the Potency is reported as 18.4 µM (active).
With `O=C(C(=O)N1CCN(c2ccccc2)CC1)c1ccc2c(c1)OCO2` the Potency was “inactive”.
With `CCOc1ccc(CCN2C(=O)C(=O)N([C@@H](CC(C)C)CN3CCC[C@H]3CN3C(=O)C(=O)NC[C@@H]3Cc3ccccc3)C[C@@H]2CC(C)C)cc1` the Potency was “inactive”.
